# About 410 targets per protein were measured; listed, in parts, are those with the strongest signals and a random draw of the rest.
# Legend:
# Test in all cases: glycan array binding signal (z-score within array); higher = stronger binding
# Settings in all cases: glycan notation: IUPAC condensed, linker removed
# [1] = biological target: Gal(b1-4)GlcNAc(b1-3)Gal(b1-4)GlcNAc(b1-2)[Gal(b1-4)GlcNAc(b1-3)Gal(b1-4)GlcNAc(b1-6)]Man(a1-6)[Gal(b1-4)GlcNAc(b1-3)Gal(b1-4)GlcNAc(b1-2)Man(a1-3)]Man(b1-4)GlcNAc(b1-4)[Fuc(a1-6)]GlcNAc
# Outline: (§1)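 Arrays were curated from the Consortium for Functional Glycomics database, 3228 in total, and kept only where the protein sequence was available. Binding is expressed as a within-array Z-score. This score was averaged across arrays of the same protein sequence at different concentrations or buffers and across linkers, and negative values can be read as non-binding.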
# [2] = biological target: Gal(b1-4)GlcNAc(b1-3)Gal(b1-4)GlcNAc(b1-3)Gal(b1-4)GlcNAc(b1-3)Gal(b1-4)GlcNAc(b1-2)Man(a1-3)[Gal(b1-4)GlcNAc(b1-3)Gal(b1-4)GlcNAc(b1-3)Gal(b1-4)GlcNAc(b1-3)Gal(b1-4)GlcNAc(b1-2)Man(a1-6)]Man(b1-4)GlcNAc(b1-4)[Fuc(a1-6)]GlcNAc
# Outline: as §1
# [3] = biological target: Gal(b1-4)GlcNAc(b1-3)Gal(b1-4)GlcNAc(b1-3)Gal(b1-4)GlcNAc(b1-3)Gal(b1-4)GlcNAc(b1-3)Gal(b1-4)GlcNAc(b1-2)Man(a1-3)[Gal(b1-4)GlcNAc(b1-3)Gal(b1-4)GlcNAc(b1-3)Gal(b1-4)GlcNAc(b1-3)Gal(b1-4)GlcNAc(b1-3)Gal(b1-4)GlcNAc(b1-2)Man(a1-6)]Man(b1-4)GlcNAc(b1-4)GlcNAc
# Outline: as §1
# [4] = biological target: Gal(b1-4)GlcNAc(b1-3)Gal(b1-4)GlcNAc(b1-3)Gal(b1-4)GlcNAc(b1-3)Gal(b1-4)GlcNAc(b1-3)Gal(b1-4)GlcNAc(b1-3)Gal(b1-4)GlcNAc(b1-2)Man(a1-3)[Gal(b1-4)GlcNAc(b1-3)Gal(b1-4)GlcNAc(b1-3)Gal(b1-4)GlcNAc(b1-3)Gal(b1-4)GlcNAc(b1-3)Gal(b1-4)GlcNAc(b1-3)Gal(b1-4)GlcNAc(b1-2)Man(a1-6)]Man(b1-4)GlcNAc(b1-4)GlcNAc
# Outline: as §1
# [5] = biological target: Gal3S(b1-4)Glc6S
# Outline: as §1
# [6] = biological target: Gal4S6S(b1-4)GlcNAc
# Outline: as §1
# [7] = biological target: Gal6S(b1-4)Glc6S
# Outline: as §1
# [8] = biological target: Gal6S(b1-4)GlcNAc6S
# Outline: as §1
# [9] = biological target: GalNAc(b1-3)Gal(a1-6)Gal(b1-4)Glc
# Outline: as §1
# [10] = biological target: GalNAc(b1-4)GlcNAc(b1-2)Man
# Outline: as §1
# [11] = biological target: GalNAc(b1-4)GlcNAc(b1-2)Man(a1-3)[GalNAc(b1-4)GlcNAc(b1-2)Man(a1-6)]Man(b1-4)GlcNAc(b1-4)GlcNAc
# Outline: as §1
# [12] = biological target: GlcNAc(a1-4)Gal(b1-4)GlcNAc(b1-3)Gal(b1-4)Glc
# Outline: as §1
# [13] = biological target: GlcNAc(b1-3)Gal(b1-4)GlcNAc(b1-3)Gal(b1-4)GlcNAc(b1-3)Gal(b1-4)GlcNAc(b1-3)Gal(b1-4)GlcNAc(b1-2)Man(a1-3)[GlcNAc(b1-3)Gal(b1-4)GlcNAc(b1-3)Gal(b1-4)GlcNAc(b1-3)Gal(b1-4)GlcNAc(b1-3)Gal(b1-4)GlcNAc(b1-2)Man(a1-6)]Man(b1-4)GlcNAc(b1-4)[Fuc(a1-6)]GlcNAc
# Outline: as §1
# [14] = biological target: GlcNAc(b1-3)Man
# Outline: as §1
# [15] = biological target: Man(a1-2)Man(a1-3)[Man(a1-2)Man(a1-6)]Man
# Outline: as §1
# [16] = biological target: Man(a1-2)Man(a1-6)[Man(a1-3)]Man(a1-6)[Man(a1-2)Man(a1-2)Man(a1-3)]Man(b1-4)GlcNAc(b1-4)GlcNAc
# Outline: as §1
# [17] = biological target: Neu5Ac(a2-3)Gal(b1-3)GlcNAc
# Outline: as §1
# [18] = biological target: Neu5Ac(a2-3)Gal(b1-4)GlcNAc(b1-2)Man(a1-3)[Neu5Ac(a2-3)Gal(b1-4)GlcNAc(b1-2)Man(a1-6)]Man(b1-4)GlcNAc(b1-4)[Fuc(a1-6)]GlcNAc
# Outline: as §1
# [19] = biological target: Neu5Ac(a2-3)Gal(b1-4)GlcNAc(b1-2)[Neu5Ac(a2-3)Gal(b1-4)GlcNAc(b1-6)]Man(a1-6)[Neu5Ac(a2-3)Gal(b1-4)GlcNAc(b1-2)Man(a1-3)][GlcNAc(b1-4)]Man(b1-4)GlcNAc(b1-4)GlcNAc
# Outline: as §1
# [20] = biological target: Neu5Ac(a2-3)Gal(b1-4)GlcNAc(b1-3)Gal(b1-4)GlcNAc
# Outline: as §1
# [21] = biological target: Neu5Ac(a2-3)Gal(b1-4)GlcNAc(b1-3)Gal(b1-4)GlcNAc(b1-2)Man(a1-3)[Neu5Ac(a2-3)Gal(b1-4)GlcNAc(b1-3)Gal(b1-4)GlcNAc(b1-2)Man(a1-6)]Man(b1-4)GlcNAc(b1-4)GlcNAc
# Outline: as §1
# [22] = biological target: Neu5Ac(a2-3)Gal(b1-4)GlcNAc(b1-3)Gal(b1-4)GlcNAc(b1-3)GalNAc
# Outline: as §1
# [23] = biological target: Neu5Ac(a2-3)Gal(b1-4)GlcNAc(b1-3)Gal(b1-4)GlcNAc(b1-3)[Neu5Ac(a2-3)Gal(b1-4)GlcNAc(b1-3)Gal(b1-4)GlcNAc(b1-6)]GalNAc
# Outline: as §1
# [24] = biological target: Neu5Ac(a2-3)Gal(b1-4)GlcNAc(b1-6)[Gal(b1-3)]GalNAc
# Outline: as §1
# [25] = biological target: Neu5Ac(a2-3)Gal(b1-4)[Fuc(a1-3)]GlcNAc(b1-3)Gal(b1-4)[Fuc(a1-3)]GlcNAc(b1-3)Gal(b1-4)[Fuc(a1-3)]GlcNAc
# Outline: as §1
# [26] = biological target: Neu5Ac(a2-3)Gal(b1-4)[Fuc(a1-3)]GlcNAc(b1-3)GalNAc
# Outline: as §1
# [27] = biological target: Neu5Ac(a2-3)GalNAc
# Outline: as §1
# [28] = biological target: Neu5Ac(a2-3)[GalNAc(b1-4)]Gal(b1-4)Glc
# Outline: as §1
# [29] = biological target: Neu5Ac(a2-6)Gal(b1-4)GlcNAc(b1-3)GalNAc
# Outline: as §1
# [30] = biological target: Neu5Ac(a2-6)GalNAc(b1-4)GlcNAc
# Outline: as §1
# [31] = biological target: Neu5Ac(a2-6)GlcNAc(b1-4)GlcNAc
# Outline: as §1
# [32] = biological target: Neu5Ac(a2-8)Neu5Ac(a2-8)Neu5Ac
# Outline: as §1
# [33] = biological target: Neu5Ac(a2-8)Neu5Gc(a2-3)Gal(b1-4)GlcNAc
# Outline: as §1
# [34] = biological target: Neu5Gc(a2-3)Gal(b1-3)GlcNAc
# Outline: as §1
binder,measurement,setting,value
PX14379A-bvu-539-28-539 (Bacteroides vulgatus) (protein) EPYSEIIEEDYVPTEADEIALLATTYSQLRFVMDWYGLFDLQEESGDVIVTPTRPNGWDDGGTYKQMHKHTWDNQQGQPQSIWDYCYKGIANANKILKRADEGFFTEESKPKVVAEVKGVRALWYSILCDTHGNIPIQTSFSEEVPVQSTRKQVFDFIINELKEVMPNLPTEVNKSTYGRLTQWGAKCLMARMYLNAGVYTGTPMWNECLEQCNDIINSGLFSLETNYTDIFKTENSGCVETIFAIPYDEVYNEGDNNGPVFGAHMKFLSSNSRKVFNMQTTPWGGSAANPQFINSYDPDDMRLKYTWLQGDQYSPDGVLITTFPNKLPSIYKTDTDDGYRVGKYEIKVGAKSLLSNDFPYFRYTEVLLMKAECLLRLGQNETEAAHIVSQIRERAFRESAHPEKATVDAAWLKGDTHINYGTLDEKGQIDDAGNTEVVELGGLYDEWGWEFAAEARRRTDMIRFGTYQKKSWFNHTPTANDLNGNSILFPIHLDHLNTNPNLQQNPGYAGK,glycan array binding signal (z-score),[1],7.27
same,glycan array binding signal (z-score),[2],0.984
same,glycan array binding signal (z-score),[3],9.41
same,glycan array binding signal (z-score),[4],0.819
same,glycan array binding signal (z-score),[5],-0.224
same,glycan array binding signal (z-score),[6],-0.533
same,glycan array binding signal (z-score),[7],-0.28
same,glycan array binding signal (z-score),[8],-0.175
same,glycan array binding signal (z-score),[9],2.98
same,glycan array binding signal (z-score),[10],-0.549
same,glycan array binding signal (z-score),[11],-0.102
same,glycan array binding signal (z-score),[12],-0.444
same,glycan array binding signal (z-score),[13],3.83
same,glycan array binding signal (z-score),[14],-0.278
same,glycan array binding signal (z-score),[15],-0.377
same,glycan array binding signal (z-score),[16],-0.361
same,glycan array binding signal (z-score),[17],-0.439
same,glycan array binding signal (z-score),[18],-0.571
same,glycan array binding signal (z-score),[19],-0.378
same,glycan array binding signal (z-score),[20],-0.185
same,glycan array binding signal (z-score),[21],0.342
same,glycan array binding signal (z-score),[22],-0.138
same,glycan array binding signal (z-score),[23],-0.132
same,glycan array binding signal (z-score),[24],-0.388
same,glycan array binding signal (z-score),[25],-0.35
same,glycan array binding signal (z-score),[26],5.8
same,glycan array binding signal (z-score),[27],-0.249
same,glycan array binding signal (z-score),[28],-0.297
same,glycan array binding signal (z-score),[29],-0.204
same,glycan array binding signal (z-score),[30],-0.211
same,glycan array binding signal (z-score),[31],-0.56
same,glycan array binding signal (z-score),[32],-0.382
same,glycan array binding signal (z-score),[33],7.1
same,glycan array binding signal (z-score),[34],-0.228

# From the supplement of paper PMC8728848
